BAZ2B block: inhibitors of human BAZ2B bromodomain. AlphaScreen BAZ2B-H3K14Ac peptide displacement. Potency, µM (titrated, usually from 114 µM), without a hit: at the top dose activity change, negative = inhibition, actives largely listed as inhibitors. actives 4.4% (n = 360,000). AID 504333; note: % is set by controls: 0 for no effect and ±100 for the full control effect; nearly all actives have a fitted effect of over 60% in size
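AlphaScreen displacement: compounds (up to 110uM) incubated 30 min at room temperature with a preformed 50 nM BAZ2B/50 nM biotinylated H3K14Ac peptide complex in PBS pH 7.4 with Tween-20. Donor and acceptor beads at 10 ug/mL final added, 20 min light-protected before reading.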
HP1b chromo inh: blocks HP1-beta chromodomain binding to methylated histone tails; P83916; AlphaScreen HP1-beta / biotin-H3K9me3 peptide binding; Potency, µM (doses to about 114 µM), for inactives: top-dose activity change, negative = inhibition, most hits filed as inhibitors; actives 0.56% (n = 390,000); note: nearly all actives have a fitted effect of over 70% in size
Target sequence (P83916 whole entry, looked up): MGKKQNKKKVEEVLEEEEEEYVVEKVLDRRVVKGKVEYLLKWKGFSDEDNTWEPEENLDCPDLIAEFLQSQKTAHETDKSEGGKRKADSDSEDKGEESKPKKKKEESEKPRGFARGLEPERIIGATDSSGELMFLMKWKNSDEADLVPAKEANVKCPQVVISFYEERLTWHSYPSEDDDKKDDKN
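HP1-beta protein (50 nM final) preincubated 30 min at room temperature with biotinylated H3(1-18)K9me3 peptide (50 nM) in PBS pH 7.4, 0.01% Tween-20, then compound added for 30 min. AlphaScreen streptavidin donor/nickel chelate acceptor beads (10 ug/mL final), 30 min dark, luminescence read.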
Sfp PPTase inh: blocks B. subtilis Sfp PPTase activity; actives 3.5% (n = 310,000); Q9F4F7; Biochemical Sfp PPTase activity, qHTS; Potency, µM, for inactives: largest response in the series, negative = inhibition, actives largely listed as inhibitors;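 note: the enzyme is Sfp with the accession as filed and its product quenches rhodamine fluorescence; 0% = enzyme reaction without inhibitor and -100% = no enzyme wells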
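Fluorescence-quenching assay with 15 nM Sfp, 5 uM rhodamine-CoA and 12.5 uM BHQ-2-labelled ybbR peptide in pH 7.6 Hepes/MgCl2 buffer. Enzyme was pre-incubated with compound for 15 min at room temperature. Rate was taken from the 30-min fluorescence change (525/598 nm).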
JMJD2A Tudor inh: inhibitors of human JMJD2A Tudor domain; actives 4.4% (n = 390,000); AlphaScreen JMJD2A-Tudor / H3K4me3 peptide binding; Potency, µM (titrated, usually from 114 µM), inactives show top-dose activity change, negative = inhibition, most hits filed as inhibitors; note: % is set by controls: 0 for no effect and ±100 for the full control effect; nearly all actives have a fitted effect of over 50% in size
G9a inh: blocks human histone lysine methyltransferase G9a; actives 8.8% (n = 350,000); Q96KQ7; Potency, µM (titrated, usually from 102 µM), for inactives: at the highest dose activity, negative = inhibition, usual class: inhibitors; AID 504332; G9a H3K9 monomethylation, AlphaScreen, 2 h; note: % is set by controls: 0 for no effect and ±100 for the full control effect; nearly all actives have a fitted effect of over 75% in size
Target sequence (Q96KQ7 913-1193 limits assumed): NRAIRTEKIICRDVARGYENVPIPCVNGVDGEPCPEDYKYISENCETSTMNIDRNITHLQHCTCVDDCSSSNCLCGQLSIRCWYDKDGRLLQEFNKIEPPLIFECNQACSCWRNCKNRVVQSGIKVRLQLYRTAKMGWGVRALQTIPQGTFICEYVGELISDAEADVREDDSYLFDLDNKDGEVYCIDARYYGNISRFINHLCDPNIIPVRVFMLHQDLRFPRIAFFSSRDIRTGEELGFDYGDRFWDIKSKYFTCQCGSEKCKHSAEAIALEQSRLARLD
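Methyltransferase reactions run at room temperature for 2 h (20 nM enzyme, 500 nM biotin-H3K9 peptide, 20 uM SAM) after a 15 min compound preincubation; product detected by AlphaScreen beads and anti-H3K9me1 antibody.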
An asterisk follows results filed as active; ? = inconclusive; / = no result given; [ ] = remark or other dose. Most compounds without a hit are left out; they make up all but 12% or so of the library. Calls come from the whole dose curve; as a rule, active = well fitted curve in the direction sought with a large enough effect; inconclusive = small, poorly fitted or top-dose-only effect, or another doubt; inactive = no such curve, though single readings can be large; an effect the other way counts as inactive or inconclusive. Potency is the fitted concentration of half-maximal effect.

SMILES	BAZ2B block	HP1b chromo inh	Sfp PPTase inh	JMJD2A Tudor inh	G9a inh
CC(C)COc1ccc(-c2nn(-c3ccccc3)cc2/C=C2/SC(=S)N(CC(=O)O)C2=O)cc1	45µM*	40µM*	-21%	45µM*	50µM*
Cc1ncc(CO)c(/C=N/Nc2ccc(C(F)(F)F)cn2)c1O	20µM*	-24%[57 µM]	6%	?	-3%
COc1ccc(OC)c(N(C(=O)c2snc(C(N)=O)c2N)C(C(=O)NCc2ccccc2)c2ccc(O)cc2)c1 (stereo not drawn)	-21%	-8%	5%	-24%	-40%
C#CCOCCOCCOCCNc1nc(N2CCN(C(=O)CCCCCCCCCCNC(=O)Cn3cc(C[C@@H](C)O)nn3)CC2)nc(N2CCN(C(=O)CCCCCCCCCCNC(=O)[C@@H]([C@H](C)CC)n3cc(CCCCCN)nn3)CC2)n1	?	?	/	56µM*	-3%[2.33 µM]
Cc1nn(-c2ccccc2)c(Cl)c1/C=N/NS(=O)(=O)c1ccc(Br)cc1	-12%	11%	-9%	-28%	-22%
CC(=O)Nc1sc(N/N=C\c2ccccc2Cl)nc1-c1cccs1	15%	-3%	-15%	?	-22%[59 µM]
CCOc1ccc(-c2nnc(SCC(=O)NC3CCCC3)nc2-c2ccc(OCC)c(OC)c2)cc1OC	-10%	9%	/	-17%	?
COc1ccc(NS(=O)(=O)c2cc(NC(=O)c3cnc(C)cn3)ccc2N2CCCCC2)cc1	-4%	23%	-6%	-14%	9%[59 µM]
CC1CCc2nc3ncn(Cc4cccc(F)c4)c(=O)c3cc2C1 (stereo not drawn)	-2%	11%[57 µM]	/	-20%	-1%[59 µM]
COc1ccc(CCNC(=O)CS(=O)(=O)c2cn(CC(=O)N3CCCC3)c3ccccc23)cc1OC	/	50%	5%	-2%	50µM*
Cn1c(SCc2cccc([N+](=O)[O-])c2)nc2c(c1=O)SCC2	71µM*	-15%	-2%	56µM*	?
COc1cccc(NC(=O)/C(C#N)=C/c2c(C)n(Cc3ccc(Cl)cc3)c3ccccc23)c1	-15%	23%	/	-21%	7%[59 µM]
CCn1cc(C(=O)NCCc2ccc(OC)c(OC)c2)c(=O)c2cc(S(=O)(=O)N3CCC(C)CC3)ccc21	/	28%	/	-25%	-26%[59 µM]
COc1ccc(CN2CCN(C(=O)c3ccco3)CC2)cc1OCc1ccccc1	56µM*	?	-17%	?	11µM*
COC(=O)CCC[N+](C)(C)C	/	/	5%	/	-2%[12.7 µM]
O=C(COc1ccc2cc(Br)ccc2c1Br)N1CCOCC1	-12%	60%	-6%	-8%	-8%
CS(=O)(=O)N1N=C(c2ccco2)CC1c1ccco1 (stereo not drawn)	50µM*	20%	-21%	-35%	71µM*
CN1CCN(c2ncc3nc(-c4cccc(C#N)c4)c(=O)n(CCc4ccccc4)c3n2)CC1	/	/	-3%	/	9%[0.501 µM]
COC(=O)c1ccc(-c2csc(NC(=O)C3=COCCO3)n2)cc1	/	1%	/	-19%	/
COc1cc(OC)c(NC2=CC(=O)C(=O)c3ccccc32)cc1Cl	?	?	-6%	?	40µM*
Cc1ccc(N=C2C(=O)Nc3ccc(C)c(Br)c32)cc1	?	-18%	-9%	?	1.3µM*
O=C(CCNC(=O)c1ccccc1)N=Nc1c(O)[nH]c2ccccc12	-15%	/	10%	/	6%
Cc1ccc(-c2cc(NC(=O)C(C)Oc3ccc(C)c(C)c3)on2)cc1 (stereo not drawn)	45%	101%	/	-6%	40%[59 µM]
O=C(O)CCCCCNS(=O)(=O)c1cccc2nsnc12	7%	54%	33%	-11%	27%[59 µM]
COC(=O)c1cc(NS(=O)(=O)c2ccc(N3CCC(C)CC3)c([N+](=O)[O-])c2)cc(C(=O)OC)c1	?	50µM*	11%	22µM*	?
